Screens from PubChem.
Hits are enriched below; roughly 4.5% of the tested compounds scored in any of these assays.
SKKanGAS inh: SKKanGAS growth inhibition; S. pyogenes SKKanGAS, kanamycin growth, BacTiter-Glo, 6 h; inhibition, % at 7.5 µM; 300,000 compounds, 1.3% hits;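 active = mean replicate score, as percent of positive control median, at least 50; inconclusive = mean below 50 but one replicate at or above 50; inactive = mean and every replicate below 50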;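 also: strain carries kanamycin resistance gene driven by streptokinase promoter and grows in 40 µg/ml kanamycin; loss of luminescence reflects streptokinase promoter inhibition or plain growth inhibition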
NLRP3 yeast inh: blocks the NALP3 inflammasome reconstituted in yeast; Yeast reconstituted NLRP3/ASC/caspase-1, beta-gal luminescence, 24 h; inhibition, % at 10 µM; 330,000 compounds, 0.39% hits; AID 2825;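 active = inhibition of 50% or more; inactive = inhibition below 50%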
TIM10 inh: growth inhibitors of TIM10 yeast strain; 330,000 compounds, 1.4% hits; S. cerevisiae TIM10 strain growth, BacTiter-Glo luminescence, 24 h; AID 463195; inhibition, % at 10 µM;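 active = inhibition of 40% or more at the single tested concentration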;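 also: wild-type TIM10 isogenic control strain grown at permissive 25 °C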
PfHsp90 set2: reduces growth (ATP signal) of yeast expressing P. falciparum Hsp90; S. cerevisiae expressing PfHsp90, BacTiter-Glo ATP, 48 h; yeast lacking PDR1 and PDR3 efflux regulators; 310,000 compounds, 0.32% hits; AID 504621; inhibition, % at 9.4 µM;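 active = every replicate shows inhibition above about 80%, whatever the replicate mean, limit read from the data; inconclusive = mean inhibition reaches the set limit but some replicate falls short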
tim10-1 inh: tim10-1 yeast growth inhibition | inhibition, % at 20 µM | 330,000 compounds, 2.2% hits | S. cerevisiae tim10-1 ts strain growth, BacTiter-Glo, 24 h | AID 463190;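 active = inhibition of at least 40%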;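 also: mutant grown at 25 °C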
tim23-1 inh: growth inhibitors of tim23-1 mutant yeast | 330,000 compounds, 1.3% hits | inhibition, % at 20 µM | S. cerevisiae tim23-1 growth, BacTiter-Glo luminescence, 24 h;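 active = growth inhibition of the mutant yeast at or above 50%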;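 also: temperature-sensitive mutant grown at 25 °C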
tim10 confirm: confirmation of TIM10 yeast growth inhibitors | inhibition, % at 10 µM | S. cerevisiae tim10 strain growth, BacTiter-Glo luminescence, 24 h | 4,600 compounds, 63% hits | shares compounds with TIM10 inh;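 active = inhibition of yeast growth at or above a set limit in either of two replicates at 10 µM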; also: this counterscreen used the strain with wild-type TIM10
tim23-1 confirm: tim23-1 yeast growth inhibition, confirmed | 4,400 compounds, 83% hits | inhibition, % at 20 µM | shares compounds with tim23-1 inh | S. cerevisiae tim23-1 growth, BacTiter-Glo luminescence, 24 h;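 active = inhibition above about 39% in either of two replicate wells at 20 µM, limit read from the data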;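 also: temperature-sensitive tim23-1 mutant grown at 25 °C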
Large screens that a line does not name were inactive (follow-up assays come after a bar, where shown).

OCc1cccc[n+]1Cc1ccccc1	none
CN(Cc1ccccc1)S(=O)(=O)c1ccc2c(c1)n(C)c(=O)c(=O)n2C	none
N/C(Cc1ccc(Cl)cc1)=N\OC(=O)C1CCCCC1	TIM10 inh 87, tim23-1 inh 79 | tim10 confirm inactive | tim23-1 confirm 53
COc1ccc(/C=C/C(=O)Nc2ccc(OC)nc2)cc1	none
CCOC(=O)CS(=O)(=O)c1nc(-c2ccccc2)cc(C(F)(F)F)n1	TIM10 inh 44, tim23-1 inh 64 | tim10 confirm 55 | tim23-1 confirm inactive
COc1ccc(/C=C/C(=O)c2ccc(OC)cc2OC)c(OC)c1	none
Cc1nc2ccccc2n1C(=O)c1ccccc1[N+](=O)[O-]	TIM10 inh 50 | tim10 confirm 47 | tim23-1 confirm 40
O=C(NCCS(=O)(=O)N1CCN(c2ccccc2F)CC1)c1ccc(Br)cc1	none
COc1cc(/C=N/NC(=O)Nc2ccccc2)ccc1OC(C)=O	none
COc1ccc(C(=O)NC(Nc2ccccc2)C(Cl)(Cl)Cl)cc1 (configuration not stated)	TIM10 inh 50 | tim10 confirm 32
Cc1ccc(-c2n[nH]c(=S)n2/N=C/c2cccs2)cc1	TIM10 inh 52 | tim10 confirm inactive
Cn1c(/C=C/c2ccc(Cl)cc2Cl)c([N+](=O)[O-])c(=O)n(C)c1=O	none
O=C(Nc1cccc(Br)c1)c1ccn[nH]1	TIM10 inh 59, tim23-1 inh 57 | tim10 confirm 41 | tim23-1 confirm 60
COc1ccc(C(=O)NN)cc1COc1ccc(Br)cc1	TIM10 inh 47, tim23-1 inh 61 | tim10 confirm 40 | tim23-1 confirm 43
CCCCC(=O)NC(=S)Nc1ccccc1N1CCCCC1	TIM10 inh 44.5 | tim10 confirm inactive
COc1ccc(S(=O)(=O)N2CCOCC2)cc1NC(=O)c1cc(C)oc1C	none (no result: SKKanGAS inh)
C=CCNC(=S)N/N=C/c1cccc([N+](=O)[O-])c1	TIM10 inh 46.6 | tim10 confirm 40.4
N#C/C(=C\c1ccccc1Cl)C(=O)Nc1ccccn1	TIM10 inh 43, tim23-1 inh 64 | tim10 confirm inactive | tim23-1 confirm 42
CCOC(=O)c1ccc2c(c1)nc(SCc1cn3ccsc3n1)n2CC	TIM10 inh 44 | tim10 confirm 34
CC(C)CN1C(=O)C(=O)N(CC(=O)c2ccc[nH]2)C1=O	none
CC(O)[C@H]1CNCCN1CCc1cccc(F)c1 (some centres not stated)	none
COc1ccc(-c2oc3cccnc3c2C#CCO)cc1	none
CN(CC(=O)Nc1ccc2c(c1)OCCO2)S(=O)(=O)c1ccc(F)cc1	none
COC(=O)C1(CCSC)NC(c2ccc(O)cc2)C2C(=O)N(c3ccc(F)cc3)C(=O)C21 (configuration not stated)	none
Cc1cc(C2CCCCC2)n(O)c(=O)c1	TIM10 inh 59.1, PfHsp90 set2 109.3, tim23-1 inh 65.8 (no result: SKKanGAS inh) | tim10 confirm 62.0 | tim23-1 confirm 52.5
Cc1onc(-c2ccccc2)c1C(=O)Nc1cccc(OC(C)C)c1	none
O=C(/C=C/c1ccccc1O)c1ccc(Cl)cc1	TIM10 inh 42, tim23-1 inh 56 | tim10 confirm 39 | tim23-1 confirm 58
Cc1ccc(-c2nnc(N3CCCCCC3)c3ccccc23)cc1	TIM10 inh 43.8, tim23-1 inh 59.9 | tim10 confirm inactive | tim23-1 confirm 54.2
COc1cccc(CNS(=O)(=O)c2c(C(=O)N3CCCC3)c(C)n(C)c2C)c1	none
CC(=O)c1ccc(N=Nc2ccc(C)cc2)cc1	none
C=CCON1C(=O)C(=O)N(OCC=C)[C@H]2CCCC[C@H]21	none (no result: PfHsp90 set2)
Oc1c(CN2CCc3ccccc3C2)cc(Cl)c2cccnc12	SKKanGAS inh 89, TIM10 inh 43, PfHsp90 set2 102, tim23-1 inh 56 | tim10 confirm 41 | tim23-1 confirm 54
CCOc1ccc(OCCn2c(S(=O)(=O)O)nc3c(N)ncnc32)cc1	none
COc1ccc2[nH]c(C)c(CCNC(=S)Nc3ccc(C)cc3)c2c1	TIM10 inh 40 | tim10 confirm inactive
CC(C)(C)CN1CCC(Oc2cccc(C(=O)N3CCC[C@H]3CO)c2)CC1	none
O=C(/C=C/c1ccccn1)c1cc(Cl)cc(Cl)c1O	TIM10 inh 61, tim23-1 inh 63 | tim10 confirm 53 | tim23-1 confirm inactive
O=C(Cn1cnc2ccccc2c1=O)c1ccc2c(c1)OCCO2	TIM10 inh 44.6 | tim10 confirm 34.2
CCCCCOC(=O)c1ccc(NC(=O)c2ccco2)cc1	TIM10 inh 40.7 (no result: PfHsp90 set2) | tim10 confirm inactive
COc1ccccc1C(=O)NC(=S)/C=C1/N(C)c2ccccc2C1(C)C	TIM10 inh 44, tim23-1 inh 51 | tim10 confirm inactive | tim23-1 confirm 42
COc1ccc(NC(=O)c2cccc(OS(=O)(=O)N(C)C)c2)cc1	none
COC(=O)C(C)Oc1ccc(-c2nccc(-c3cccs3)n2)cc1 (configuration not stated)	none (no result: PfHsp90 set2)
NS(=O)(=O)c1cc(C(=O)NCC2CCCCC2)ccc1Cl	none
CC(C)(C)OC(=O)N1CCCC1C(=O)NCCc1ccccc1 (configuration not stated)	none
CC(C)(C)c1cc(C(c2cccnc2)N2CCN(CCO)CC2)cc(C(C)(C)C)c1O (configuration not stated)	TIM10 inh 41, PfHsp90 set2 105 | tim10 confirm 54
O=C(/C=C/c1ccccc1O)c1ccccc1	none (no result: SKKanGAS inh, NLRP3 yeast inh, TIM10 inh, tim10-1 inh, tim23-1 inh)
CC1CCCCN1C(=S)NC(=O)c1cc(Br)ccc1Cl (configuration not stated)	TIM10 inh 41.0, tim23-1 inh 54.5 (no result: SKKanGAS inh) | tim10 confirm 44.0 | tim23-1 confirm 50.5
CC1CN(S(=O)(=O)c2ccc(C(=O)Nc3ccccc3F)cc2)CC(C)O1 (configuration not stated)	none (no result: SKKanGAS inh)
Cn1c(-c2ccccc2)c(/C=N/NC(=O)c2ccc(O)cc2)c2ccccc21	none
CC(=O)OCc1c(C)cc(C)c(/C=C(/C#N)C(N)=O)c1C	none (no result: PfHsp90 set2)
O=C(C1CC1)N1CCc2cc(Br)cc(S(=O)(=O)N3CCCCCC3)c21	TIM10 inh 47 (no result: PfHsp90 set2) | tim10 confirm inactive
